Source: PubChem BioAssay (National Center for Advancing Translational Sciences (NCATS))
Most compounds without a hit are left out; they make up all but 2.4% or so of the library.
Pol iota inh: DNA polymerase iota (human) inhibition | Q9UNA4 | Pol iota fluorescent replication assay, 10 min | Potency, µM (titrated, usually from 115 µM), inactives show top-dose activity, negative = inhibition, actives largely listed as inhibitors | actives 1% (n = 390,000) | AID 588590
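Fluorescent replication assay read twice, at 0 min and 10 min after adding 50 nM (final) substrate. Enzyme (10 nM) and compounds were first incubated 15 min at room temperature; enzyme-free buffer wells were negative controls.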
Pol eta inh: DNA polymerase eta (human) inhibition; actives 1.2% (n = 390,000); Potency, µM (series often up to 114 µM), for the others: at the top dose activity change, negative = inhibition, hits mostly inhibitors; recombinant Pol eta, fluorescent DNA replication assay; note: % is set by controls: 0 for no effect and ±100 for the full control effect
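Pol eta at 10 nM preincubated with compounds 15 min at room temperature; reaction started with fluorescent substrate (50 nM final) and read kinetically at 0 and 10 min.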
WRN helicase inh: inhibitors of human WRN helicase; Q14191; WRN helicase unwinding, fluorescent forked duplex, kinetic; Potency, µM (highest dose often 114 µM), for inactives: at the top dose activity change, negative = inhibition, hits mostly inhibitors; actives 0.46% (n = 360,000); AID 651768; note: % is set by controls: 0 for no effect and ±100 for the full control effect; nearly all actives have a fitted effect of over 55% in size
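Primary qHTS, 1536-well format. 20 nM WRN + compound, 15 min RT; start with 100 nM forked fluorophore/quencher duplex, 2 mM ATP (final); kinetic read ex 525/em 598 nm.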
POLB inh: blocks human DNA polymerase beta activity; actives 1.3% (n = 340,000); Pol beta primer extension/strand displacement, fluorescence kinetic; Potency, µM (titrated, usually from 114 µM), for the others: at the highest dose activity change, negative = inhibition, usual class: inhibitors; note: % is set by controls: 0 for no effect and ±100 for the full control effect
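Values derive from four-parameter Hill fits of normalized kinetic data: reads at 0 and 10 min following addition of 50 nM substrate to 10 nM Pol beta preincubated 15 min with compound.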
POLK inh: inhibitors of human DNA polymerase kappa | purified Pol kappa, fluorescent DNA synthesis assay, 10 min | AID 588579 | Potency, µM (doses to about 107 µM), without a hit: at the top dose activity, negative = inhibition, most hits filed as inhibitors | actives 0.53% (n = 400,000) | Q9UBT6; note: % is set by controls: 0 for no effect and ±100 for the full control effect
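10 nM Pol kappa preincubated 15 min at room temperature with compounds, then reaction started with substrate at 50 nM final. Fluorescence read kinetically at 0 and 10 min; buffer-only wells served as negative control.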
FEN1 inh: blocks human flap endonuclease 1 | P39748 | Recombinant FEN1 flap cleavage, fluorescence, 15 min | Potency, µM (highest dose often 114 µM), for the others: at the highest dose activity change, negative = inhibition, actives largely listed as inhibitors | actives 0.35% (n = 390,000) | AID 588795; note: % is set by controls: 0 for no effect and ±100 for the full control effect; nearly all actives have a fitted effect of over 65% in size
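In this screen, 50 nM flap DNA substrate was added to 10 nM FEN1 pretreated with compound for 15 min at room temperature; cleavage was followed with reads at 0 and 15 min, and Hill fitting gave concentration–response parameters.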
Starred values were filed as active, the others as inactive; ? = inconclusive; . = no result given; ! = a repeat was not active; [ ] = another dose, or the depositor's remark. Calls come from the whole dose curve; as a rule, active = well fitted curve in the direction sought with a large enough effect; inconclusive = small, poorly fitted or top-dose-only effect, or another doubt; inactive = no such curve, though single readings can be large; an effect the other way counts as inactive or inconclusive. Potency is the fitted concentration of half-maximal effect.

SMILES	Pol iota inh	Pol eta inh	WRN helicase inh	POLB inh	POLK inh	FEN1 inh
O=C1CN(CCN2CC(=O)NC(=O)C2)CC(=O)N1	8.7%	.	.	.	1.5%	-0.5%
CC(C)CC1=C/C(=C/c2ccc(-c3ccccc3)o2)C(=O)O1	20µM*	2.82µM*	50.1µM*	15.8µM*	44.7µM*	?
C=CCn1c(SCC(=O)c2ccc(CNC(C)=O)o2)nc2ccccc2c1=O	15.8µM*	?	-33.6%	?	?	-11.6%
COc1ccc(CCNC(=O)Cn2nnc(-c3cccc(C(F)(F)F)c3)n2)cc1OC	?	5.5%	.	-14.9%	-12.7%	14.0%
Cc1nc2c(C(=O)NCCc3ccc(Cl)cc3)c[nH]n2c(=O)c1Cc1ccc(Cl)cc1	79.4µM*	89.1µM*	.	22.4µM*	?	?
C=C(C)C(=O)Nc1cccc(C2=NOC3(C2)C[C@@H](C(N)=O)N(C(=O)[C@H]2CCC(=O)N2)C3)c1 (some centres not stated)	-5.9%	0.6%	3.0%	56.2µM*	-11.1%	-13.1%
O=C1C=C(c2ccccc2)CC(c2cccs2)C1n1cnc([N+](=O)[O-])c1 (configuration not stated)	-19.5%	?	-7.8%	50.1µM*	-15.3%	-6.3%
O=C(Cc1cccs1)NC1C(=O)N2C(C(=O)[O-])=C(C[n+]3ccccc3)CSC12 (configuration not stated)	.	.	.	.	3.55µM*	.
Cc1ccc2c(c1)ncc[n+]2CC(=O)c1ccc(F)cc1	28.9%	.	.	.	-8.6%	-19.8%
Cc1ccc(-n2c(-c3ccc(Br)cc3)c[n+]3c2CCc2ccc4cccnc4c2-3)cc1	-2.6%[58.9 µM]	-8.9%	3.5%	50.1µM*	-0.5%	?
CCCCNc1cc(N2CCN(C3CCCCC3)CC2)c2noc3c2c1C(=O)c1ccccc1-3	32.6%	-5.2%	.	-6.6%	-7.7%	10.9%
CCOc1cccc(/C(O)=C2/C(=O)C(=O)N(Cc3cccnc3)C2c2ccco2)c1 (configuration not stated)	-1.5%	0.1%	-3.8%	12.1%	-17.4%	1.0%
CN(C)c1ccc(/C=C/c2nc3ccccc3s2)cc1	89.1µM*!	-3.9%	5.4%	26.5%	?	50.1µM*!
C#CCOCCOCCOCCNc1nc(N2CCN(C(=O)C(Cc3cc4ccccc4[nH]3)n3cc(C(N)C(C)CC)nn3)CC2)nc(N2CCN(C(=O)C(Cc3cc4ccccc4[nH]3)n3cc(C(N)C(C)CC)nn3)CC2)n1 (configuration not stated)	?	-1.6%	-29.8%	20µM*	0.7%	?
O=C(CN1C(=O)/C(=C/c2cccc(Br)c2)SC1=S)NCCCN1CCOCC1	?	?	79.4µM*	1.2%	-23.3%	-16.5%
Cc1ccc(-n2c(Cl)c(Cl)nc(Cl)c2=O)cc1	66.4%	-8.6%	22.4µM*	1.5%	-7.9%	-30.2%
COc1ccccc1NC(=O)c1c(NCc2sccc2C)sc2c1CCCCC2	-11.6%	-9.2%	.	-15.1%	-7.5%[60.1 µM]	-16.4%
Cc1cc(NC(=O)c2cc(-c3ccccc3)on2)n(-c2ccccc2)n1	-17.5%	2.2%	-8.5%[57.1 µM]	-13.1%	-4.2%	-14.2%
NNC(=S)NCc1ccco1	20µM*	-9.5%	-12.5%	-0.5%	-29.9%	1.6%
COc1ccc(C(=O)COC(=O)CCNS(=O)(=O)c2ccccc2)c(OC)c1	50.1µM*	?	-0.1%[11.6 µM]	.	-21.9%	-11.1%
Cc1nc2c(C(=O)N(C)Cc3ccccc3)c[nH]n2c(=O)c1Cc1ccc(Cl)cc1	50.1µM*	-10.7%	.	?	89.1µM*	?
O=c1c2ccccc2nc(/C=C/c2ccc([N+](=O)[O-])cc2)n1CCCO	-22.3%	-11.5%	0.2%	1.3%	0.7%	-9.5%
Cc1ccc2nc3c(cc(S(=O)(=O)c4ccccc4)c(=N)n3Cc3ccco3)c(=O)n2c1	-9.1%	-0.3%	-2.6%	7.94µM*	-9.1%	-13.4%
COc1ccc(C(=O)Nc2nc(-c3nnn(-c4ccc(C(C)C)cc4)c3C)ns2)cc1	0.4%	-4.2%	.	-0.6%	-22.0%	?
CCCC/C=C/[C@H](c1ccccc1)[C@H](CO)Cc1cnc2ccccc2c1	-20.5%	.	.	.	-12.3%	-33.5%
SMILES	Pol iota inh	Pol eta inh	WRN helicase inh	POLB inh	POLK inh	FEN1 inh
C=CCn1c(SCC(=O)Nc2nnc(C)s2)nnc1C1CC1	?	?	-7.0%	25.1µM*	-33.0%	-3.4%
O=C(NCCSc1ccc(Br)cc1)c1ccc2nc[nH]c2c1	20µM*	22.4µM*	-32.0%	39.8µM*	-36.8%	9.6%
O=C(CCC(=O)N1CCN(c2ccccn2)CC1)c1ccc(Cl)s1	?	14.1µM*	-19.4%	.	0.0%	8.4%
O=C(O)COc1c(-c2ccco2)oc2ccccc2c1=O	?	-5.4%	-8.9%	39.8µM*	-22.6%	2.7%
Cc1ccc(OCC(=O)Nc2c(C(=O)c3ccc(Cl)cc3)oc3ccccc23)cc1C	-19.1%	6.1%	.	1.9%	-17.3%	15.2%
O=C(N/N=C\c1ccc(Br)o1)C1COc2ccccc2O1 (configuration not stated)	44.7µM*	44.7µM*	-14.9%[11.6 µM]	35.5µM*	-73.7%	10.4%
COc1ccc(/C=N/Nc2nn3cnnc3c3ccccc23)cc1	127.8%	?	?	1.78µM*	-25.1%	?
O=C(Nc1cccc(-c2cn3cccnc3n2)c1)c1ccc(Br)o1	79.4µM*	-7.2%	-7.7%[57.1 µM]	1.0%	?	-21.5%
CN(C)c1ccc(N=Nc2ccc(/C=C/c3ccnc4ccccc34)cc2)cc1	?	.	.	.	-20.1%	25.1µM*
Cc1ccc(N(C)C(=O)Cn2nc(Cc3ccncc3)c3ccccc3c2=O)cc1C	19.5%	-1.5%	.	32.7%	0.8%	4.8%
Cc1nc(-c2cccc(NC(=O)c3ccc(-n4nccc4C)cc3)c2)cs1	-8.0%	-8.5%	-11.3%	.	-13.6%	10.6%
C[C@H]1O[C@@H](n2cnc3c(N)ncnc32)C[C@@H]1OP(=O)(O)OP(=O)(O)OP(=O)(O)O	.	.	.	.	15.8%[60.1 µM]	.
Cc1cccc2sc(N(Cc3cccnc3)C(=O)c3cccs3)nc12	-12.9%	13.6%	.	-0.5%	-9.9%[60.1 µM]	0.9%
CCc1ccc(N=C2NC(=O)/C(=C/c3cc(OC)c(OC)c(OC)c3)S2)cc1	14.1%	-10.4%	-27.0%	-6.5%	3.1%	15.2%
COC(=O)CCC(=O)OC1(C)C(=O)C2=CN(CCCCO)C(c3ccc(OC)cc3)=CC2=C(Br)C1=O (configuration not stated)	.	.	.	-13.1%	.	.
